From PubChem
ALOX12 inh: ALOX12 (human) lipoxygenase inhibition; P18054; purified 12hLO, xylenol orange hydroperoxide absorbance; Potency, µM (doses to about 108 µM), for the others: at the highest dose activity change, negative = inhibition, actives largely listed as inhibitors; actives 1.1% (n = 580,000); AID 1671190; note: potency is the fitted concentration of half-maximal effect; % is set by controls: 0 for no effect and ±100 for the full control effect
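Hydroperoxide product was detected by ferrous iron/xylenol orange as the 573 to 405 nm absorbance ratio. Arachidonic acid at 40 uM (final) was turned over for 30 min at room temperature by 150 nM human 12hLO, pH 7.0 Hepes buffer, after 15 min compound preincubation.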
ERG Ets-DNA blk: blocks human ERG Ets domain binding to DNA; Potency, µM (titrated, usually from 76.9 µM), inactives show top-dose FP activity, negative = inhibition, hits mostly inhibitors; fluorescence polarization, His-ERG Ets domain / labelled DNA; actives 0.028% (n = 370,000); active = well fitted inhibition curve with a large enough effect in the polarisation, with a control signal flat; inconclusive = small, poorly fitted or top-dose-only effect, or effect the other way, or a change in a side signal; inactive = no such curve, though single readings can be large or run the other way; the % refers to the polarisation;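 note: polarization taken with two DNA probes labelled with fluorescein and Texas red; potency is the fitted concentration of half-maximal effect; % of control where 0% means no effect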
Target sequence (P11308 whole entry, looked up, the tested form may be a part): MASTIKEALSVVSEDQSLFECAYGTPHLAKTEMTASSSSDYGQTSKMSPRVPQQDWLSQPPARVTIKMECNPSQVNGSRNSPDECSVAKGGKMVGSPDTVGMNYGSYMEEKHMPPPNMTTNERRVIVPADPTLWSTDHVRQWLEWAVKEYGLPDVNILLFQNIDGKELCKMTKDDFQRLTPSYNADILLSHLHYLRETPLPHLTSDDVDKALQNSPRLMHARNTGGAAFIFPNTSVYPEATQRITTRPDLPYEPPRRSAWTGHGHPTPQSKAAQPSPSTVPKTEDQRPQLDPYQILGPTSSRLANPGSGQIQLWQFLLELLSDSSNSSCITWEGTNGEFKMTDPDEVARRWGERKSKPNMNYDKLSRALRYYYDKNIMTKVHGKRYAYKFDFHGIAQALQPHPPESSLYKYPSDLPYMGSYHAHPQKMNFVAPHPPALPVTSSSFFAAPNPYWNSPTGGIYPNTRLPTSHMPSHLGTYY
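His-tagged ERG Ets domain (1 uM in the protein solution; 300mM KCl, 50mM Tris-HCl, 1mM EDTA, 1mM DTT, pH 7.5) received compound, then a probe mix of 5 nM fluorescein-DNA and 100nM Texas-615-DNA. Fluorescence polarization was read for both dyes.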
Nrf2 block: inhibitors of Nrf2 signaling | A549 ARE-Fluc reporter, luciferase luminescence, 18-24 h | Potency, µM (highest dose often 46 µM), for inactives: at the top dose activity change, negative = inhibition, hits mostly inhibitors | actives 2.1% (n = 360,000) | AID 504444; note: potency is the fitted concentration of half-maximal effect; % is set by controls: 0 for no effect and ±100 for the full control effect; nearly all actives have a fitted effect of over 60% in size
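In this cell-based qHTS, ARE-driven firefly luciferase in A549 cells reports Nrf2 activity; the luminescent signal after BugLite lysis is the measured value, with a prior CellTiter-Fluor read for cell health.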
A549 tox: A549 cytotoxicity, counter-screen for Nrf2 inhibitors; Potency, µM (series often up to 46 µM), inactives show top-dose activity change, negative = cytotoxicity, most hits filed as inhibitors; actives 0.16% (n = 390,000); A549 ARE-Fluc cells, CellTiter-Fluor viability, 18-24 h; note: potency is the fitted concentration of half-maximal effect; % is set by controls: 0 for no effect and ±100 for the full control effect
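A549 ARE_Fluc cells in 5% FBS OPTI-MEM were exposed to compounds in concentration-response for 18-24 h at 37 deg C. Viability was read by CellTiter-Fluor fluorescence (Ex 405/Em 525) after 30 min, before the luciferase read.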
Nrf2 ARE act: activators of Nrf2 (ARE) signaling. actives 0.31% (n = 410,000). Potency, µM (series often up to 46.1 µM), for the others: top-dose activation, usual class: activators. AREc32 ARE-luciferase reporter (MCF7-derived line), luminescence, 24 h; note: potency is the fitted concentration of half-maximal effect; % of control where 0% means no effect; nearly all actives have a fitted effect of over 65% in size
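AREc32_Fluc, 1000 cells/well, OPTI-MEM + 5% FBS, o/n 37 deg C 5% CO2; 23 nL cpd by pin tool, 24 hr; Steady-Glo 30 min RT, luminescence.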
LDHA block: inhibitors of human lactate dehydrogenase A | purified LDHA, NADH/diaphorase-resazurin fluorescence; stronger effect = lower value | activity change, % (values are at about 110 or 230 µM) | P00338 | actives 0.15% (n = 480,000); in the data active = activity change below about -30%; inconclusive = mostly about -25% to -30%;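 note: plate controls were DMSO wells for no effect and wells without enzyme for full effect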
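Resorufin fluorescence (ex540/em590), read at 0 and 20 min after diaphorase/resazurin addition, reports the NADH left after a 5 min room-temperature reaction of 2 nM human LDH5 with 0.06 mM NADH and 0.2 mM pyruvate.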
Numbers without * were called inactive; i = inactive; ? = inconclusive; · = no result shown; [ ] = remark or other dose. Most compounds without a hit are left out; they make up all but 2.7% or so of the library. Unless noted, calls come from the whole dose curve; as a rule, active = well fitted curve in the direction sought with a large enough effect; inconclusive = small, poorly fitted or top-dose-only effect, or another doubt; inactive = no such curve, though single readings can be large; an effect the other way counts as inactive or inconclusive.

SMILES | ALOX12 inh | ERG Ets-DNA blk | Nrf2 block | A549 tox | Nrf2 ARE act | LDHA block
O=C(CSc1nc2cc(Cl)ccc2s1)N1c2ccccc2Sc2ccc(C(F)(F)F)cc21 | -6% | · | · | · | · | 10
O=C(CCCCc1nc2ccccc2s1)NC1CCCCCC1 | 23% | · | · | · | · | 12
O=c1[nH]c(=S)[nH]c2nc(-c3ccccc3)cnc12 | -6% | 1% | -4% | -8% | 2% | 3
CSc1nsc(/C=C/Nc2ccc(O)cc2C)c1C#N | 35µM* | 8.9µM* | 8% | 13% | ? | 15
Cc1ccccc1NC(=O)c1cc(-c2ccco2)nc2ccccc12 | ? | 13% | -16% | 4% | 11% | -2
COc1ccc(-c2cn3cc([N+](=O)[O-])ccc3n2)cc1OC | -9% | 1% | 3.7µM* | -1% | 0% | 4
CCN(CC)CCNC(=O)c1ccc(NC(=O)Cc2cccc(C(F)(F)F)c2)cc1 | 45µM* | · | · | · | · | -3
S=c1[nH]c(-c2cccc(Cl)c2)cs1 | 8.9µM* | · | · | · | · | -8
COCCn1c(=S)[nH]c2ccccc21 | -17% | -3% | -10% | -2% | 3% | -6
Cc1cccc(NCc2cc(C(C)(C)C)c(O)c(C(C)(C)C)c2)c1 | 10µM* | · | · | · | · | 55
CSc1ccc(NC(=O)Nc2cccn(Cc3ccccc3)c2=O)cc1 | -21% | 2% | 12µM* | ? | 3% | 0
CN(C)/C=C1/Sc2ccccc2C1=O | ? | 7% | 7% | -18% | 10% | -2
O=C(O)Cc1nc(-c2cccnc2)sc1-c1ccc(Br)cc1 | 28µM* | -1% | -12% | -4% | 1% | -5
Cc1cc(C)c(C(=O)/C=C/c2ccccc2)cc1C | -6% | · | · | · | · | -7
COc1cc(/C=C2\CC/C(=C\c3cc(OC)c(O)c(OC)c3)C2=O)cc(OC)c1O | 20µM* | 40% | 16µM* | ? | -1% | 26
COC(=O)[C@@H]1Cc2ncn(C)c2CN1S(=O)(=O)c1ccc2ccccc2c1 | 0%[176 µM] | · | · | · | · | ·
Cc1c(NC(=O)C2CCN(S(=O)(=O)Cc3ccc(F)cc3)CC2)c(=O)n(-c2ccccc2)n1C | 7% | · | · | · | · | 7
C[C@]12C=CC(=O)C=C1CCC1C3CC[C@](O)(C(=O)CO)[C@@]3(C)CC3OC312 (stereo not given in full) | 17% | 0% | -18% | -1% | 0% | -10
COCCn1cc2c(c1-c1ccc(Cl)cc1)c(=O)n(C)c(=O)n2C | ? | · | · | · | · | 0
CNc1nc(N/N=C/c2cc3c(cc2[N+](=O)[O-])OCO3)nc(Nc2ccccc2)n1 | -3% | -14% | 18µM* | ? | 1% | -15
NC(=O)c1cc([N+](=O)[O-])ccc1NCc1ccc(F)cc1 | 1% | 5% | 8% | -7% | 7% | -11
CCOP(=O)(OCC)c1nc(-c2ccc([N+](=O)[O-])cc2)oc1NCc1ccccc1 | -41% | · | · | · | · | 1
CCc1cccc(C)c1NC(=O)CCCn1nc(C)c2sc3ccccc3c2c1=O | -11% | 2% | ? | 6% | 0% | -6
C/C=C(\C)C(=O)OC1[C@H](OC(C)=O)C2(CO)C(CC1(C)C)C1=CCC3C4(C)CCC(O[C@@H]5O[C@H](C(=O)O)[C@@H](O[C@@H]6O[C@H](CO)[C@@H](O)[C@H](O)[C@H]6O)[C@H](O)[C@H]5O[C@H]5O[C@H](CO)[C@@H](O)[C@H](O)[C@H]5O)[C@](C)(CO)C4CCC3(C)[C@]1(C)C[C@H]2O (stereo not given in full) | · | -3% | 18µM* | ? | -3% | -16
CCOc1ccc(CNc2cccc(C)c2)cc1 | ? | · | · | · | · | 4
CC(C)C[C@@H](CN1CCCC1CN1C(=S)NC[C@@H]1Cc1ccc(O)cc1)N1C[C@H](Cc2ccc(O)cc2)N(CC2CCCCCC2)C1=S (stereo not given in full) | ? | 6% | 21µM* | -7% | -3% | -2
Oc1ccc(CN2CC(CNc3ccccc3)C3(C2)CN(c2ccccc2)C3)cc1 (stereo not given) | 63µM* | · | · | · | · | ·
